# Bioassay records from PubChem.
# MCF10A rereplic: inducers of DNA re-replication in MCF 10A breast cells. MCF 10A DNA re-replication, Hoechst nuclear intensity, 48 h. Potency, µM (top dose mostly 46.1 µM), most hits filed as activators. actives 2.9% (n = 350,000). AID 624296; also: nearly all actives have a fitted effect of over 50% in size
# IL-1B inflam inh: inflammasome signaling inhibition, IL-1 beta readout | THP-1 LPS/ATP IL-1B secretion, AlphaLISA, 16 h; hits give low values | activity change, % at 57.5 µM | actives 4.7% (n = 360,000); in the data active = activity change below about -50%; inconclusive = mostly about -30% to -49%
#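 Secreted IL-1B measured by AlphaLISA bead assay after 16 h compound exposure of THP-1 cells; compounds (final up to 57.5 uM) added 1 h before LPS (250 ng/mL) and ATP (1.25 mM) stimulation; lower signal means less secretion.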
# SW480 rereplic: induces DNA re-replication in SW480 colon adenocarcinoma cells; SW480 DNA re-replication, Hoechst DNA content imaging, 48 h; Potency, µM (series often up to 46.1 µM), most hits filed as activators; actives 1.8% (n = 340,000); AID 624297; also: nearly all actives have a fitted effect of over 55% in size
#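 SW480 cells exposed to compounds for 48 hr at 37 C, 5% CO2, then Hoechst-stained 40 min. Nuclear DNA content imaged by fluorescence scanning (405 nm excitation, 500-530 nm emission); re-replication scored as increased high-intensity nuclei.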
# BCR signal inh: inhibitors of chronic active B-cell receptor signaling; Potency, µM (doses to about 46.1 µM), usual class: inhibitors; actives 0.05% (n = 340,000); ABC-DLBCL IkBa-CBG/CBR reporter, luminescence ratio, 4 h; active = well fitted inhibition curve with a large enough effect in the signal ratio, with a control signal flat, not every such curve was filed as active; inconclusive = small, poorly fitted or top-dose-only effect, or effect the other way, or a change in a side signal; the % refers to the signal ratio
#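 Concentration-response series (up to 46 uM) were applied to TMD8 dual-reporter cells for 4 h at 37C with doxycycline. Green/red ratio, after filter-overlap correction, defined %Activity; red signal alone was normalised to basal cells and zero luminescence.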
# TDP1 cell CPT: DT40-hTDP1 cell growth loss with CPT; AID 686979; chicken DT40 Tdp1-/-;hTDP1 cells + 20 nM CPT, ATP luminescence, 48 h; actives 12% (n = 420,000); Potency, µM (series often up to 46.2 µM), usual class: inhibitors; also: nearly all actives have a fitted effect of over 55% in size
#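 Cell growth measured by CellTiter-Glo luminescence after a minimum 48 h, 37 C compound exposure with 20 nM CPT in Tdp1-knockout DT40 cells stably expressing hTDP1, seeded 400/well; qHTS titration format.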
# DT40 TDP1 no CPT: qHTS for Inhibitors of human tyrosyl-DNA phosphodiesterase 1 (TDP1): qHTS in cells in absence of CPT | Potency, µM (top dose mostly 46.2 µM), most hits filed as inhibitors | DT40 Tdp1-/- hTDP1 cells, no CPT, ATP luminescence, 48 h | AID 686978, 2013 | actives 15% (n = 420,000); also: nearly all actives have a fitted effect of over 55% in size
#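 Seeded 400 DT40-hTDP1 cells/well (vehicle DMSO, no 20 nM CPT); pinned compounds; ≥48 hr at 37 °C; CellTiter-Glo luminescence as viability measure.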
# Numbers stand for hits; i = inactive; ? = inconclusive; nt = no result given; [ ] = another dose, or the depositor's remark. Shown are actives, neighbours in structure and some others; about 19% of the full set was active somewhere. Unless noted, calls follow the shape of the dose curve; as a rule, active = well fitted curve in the direction sought with a large enough effect; inconclusive = small, poorly fitted or top-dose-only effect, or another doubt; inactive = no such curve, though single readings can be large; an effect the other way counts as inactive or inconclusive.
SMILES,MCF10A rereplic,IL-1B inflam inh,SW480 rereplic,BCR signal inh,TDP1 cell CPT,DT40 TDP1 no CPT
Cc1ccc(Oc2nc3ccccn3c(=O)c2/C=C(\C#N)C(=O)Nc2c(C)n(C)n(-c3ccccc3)c2=O)cc1,i,-60.6,i,i,i,?
COc1ccc2cc(C(=O)NCc3ccc4c(c3)CCN4C(=O)c3ccccc3)[nH]c2c1,nt,nt,nt,i,i,i
COc1ccc2c(c1)OC(C)CN(CCNC(=O)c1ccc(-n3cccn3)cc1)C2 (centres undefined),nt,nt,nt,nt,i[9.04 µM],i
CC1=C(C(=O)OCc2ccc3c(c2)OCO3)C(c2ccc(F)cc2)NC(=O)N1 (centres undefined),i,i,i,?,4.1µM,4.1µM
CSCCC(C(=O)Nc1c(C)cccc1C)n1c(COc2ccc(C)cc2)nc2ccccc21 (centres undefined),nt,-58,nt,nt,12µM,9.2µM
CCc1c(C)sc2c1CCN(Cc1cccc(OC)c1)C2c1ccccc1 (centres undefined),nt,nt,nt,nt,7.3µM,5.2µM
CCCC[C@]12Cc3cc(OC)c(OC)cc3C(O1)C1=C(O2)C(=O)c2ccccc2C1=O,nt,nt,nt,i[9.22 µM],nt,nt
O=C(CC1SC(N2CCOCC2)=NC1=O)Nc1ccc(Cl)c(C(F)(F)F)c1 (centres undefined),i,i,i,i,?,?
CCCN1Cc2cccc(C(=O)NCCc3cccc(C)c3)c2C1=O,i,i,i,i,?,?
CC(=O)N1CCc2c(sc3nc(SCC(N)=O)n(-c4ccc(F)c(Cl)c4)c(=O)c23)C1,nt,nt,nt,nt,i,i
Cc1ccc(-c2nnc(Nc3ccc(F)cc3)c3ccccc23)cc1S(=O)(=O)NC(C)C,nt,nt,nt,nt,?,9.2µM
CCNC(=O)c1ccc2c(c1)sc1nc(-c3cccc(OC)c3)cn12,nt,nt,nt,nt,6.5µM,7.3µM
Cc1ccc(NC(=O)CN2C(=O)c3ccccc3S2(=O)=O)c(C)c1,i,i,i,i,i,i
COCCn1c(=O)c(-c2ccc(OC)cc2)nc2cnc(Nc3ccccc3)nc21,nt,nt,nt,nt,i,i
Cc1c(NC(=O)c2ccc(CC(C)C)o2)c(=O)n(-c2ccccc2)n1C,i,i,i,i,i,i
COc1cc2c(cc1OC)CN(c1ccc(-c3ccccc3OC)nn1)CC2,i,nt,i,?,?,23.1µM
CCOC(=O)N1CCC(NC(=O)CCc2c(C)nc3c(c(C)nn3-c3ccccc3)c2C)CC1,i,i,i,nt,i,i
COC(=O)C1=C(C)NC(=O)NC1c1ccc(N2CCC(c3ccccc3)=N2)cc1 (centres undefined),5.17µM,-68.8,2.06µM,i,?,?
CCOc1ccc(OCC)c(NC(=O)C2CCN(S(=O)(=O)c3cn(C)cn3)CC2)c1,nt,nt,nt,nt,i,i
COc1cc(OC)c(OC)cc1/C=c1\[nH]c(=O)/c(=C/c2cc(OC)c(OC)cc2OC)[nH]c1=O,nt,nt,nt,nt,0.794µM,0.708µM
Cc1ccc(C(O)c2ncc(-c3cccc(C(F)(F)F)c3)[nH]2)c(C)c1 (centres undefined),nt,i,nt,nt,?,?
O=C(O)C(Cc1ccccc1[N+](=O)[O-])N1C(=O)c2ccccc2C1=O (centres undefined),i,i,i,nt,i,i
Cc1ccc(S(=O)(=O)N2C3CCCCC3O[C@H]2CC(=O)c2cccc3ccccc23)cc1 (some centres undefined),nt,i,nt,nt,?,?
CC1CN(C(=O)CCC(=O)NCc2ccccc2)c2ccccc2O1 (centres undefined),i,i,i,i,i,i
COC(=O)Cn1c(CN2CCN(c3ccc(F)cc3)CC2)nc2c1c(=O)n(C)c(=O)n2C,i,i,i,i,2.31µM,1.84µM
SMILES,MCF10A rereplic,IL-1B inflam inh,SW480 rereplic,BCR signal inh,TDP1 cell CPT,DT40 TDP1 no CPT
CCC(C)CCN1C(N(C)C)=NC[C@@H]1Cc1ccccc1 (some centres undefined),?,i,i,i,12µM,?
Cc1cccc(-n2c(O)c(/C=N/NC(=O)c3ccccc3Cl)c3ccccc3c2=O)n1,i,i,?,?,?,?
O=[N+]([O-])c1cc2cccnc2c2ncccc12,i,i,15µM,i,?,?
CC1=CC(C)(C)NC(=S)N1c1ccc(N(C)C)cc1,i,i,i,nt,i,i
CC(C)(C)C(=O)CSc1ncnc2c1cnn2Cc1ccccc1,?,i,i,?,i,14.6µM
CC1CCN(c2ccccc2NC(=S)NC(=O)c2ccco2)CC1,18µM,i,i,nt,?,29µM
Cc1cccc(Cn2nnc3c2C(=O)c2ccccc2C3=O)c1,i,i,?,i,9.2µM,4.6µM
O=C(N/N=C/c1cn(Cc2ccccc2)c2ccccc12)c1cccnc1,i,i,i,?,?,?
CC(C)(C)OC(=O)NCc1ccc(CNC(=O)c2ncn(Cc3ccccc3)c2C(=O)NCc2ccc(CNC(=O)OC(C)(C)C)cc2)cc1,i,i,i,i,i,i
CC1(C)S[C@@H]2[C@H](NC(=O)Cc3ccccc3)C(=O)N2[C@H]1C(=O)O (tested in a mixture with another compound),nt,nt,nt,nt,i,?
COc1ccccc1Nc1nnc(SCc2cc(=O)n3cc(C)ccc3n2)s1,?,i,i,?,?,?
COc1cc2cc(CCCOC(=O)c3ccc(C#N)cc3)oc(=O)c2cc1OC,?,i,i,i,i,i
CCOc1ccc(N2C(=O)C(c3ccccc3)=C(c3nc4ccccc4s3)C2NC(C)=O)cc1 (centres undefined),i,i,i,?,?,16µM
O=C(NCc1ccncc1)c1cnn(-c2nccc(-c3cc4ccccc4o3)n2)c1C1CC1,nt,nt,nt,nt,?,i
Cc1ccc(S(=O)(=O)N(C)c2ccc(C(=O)NCc3cccnc3)cc2)cc1,i,i,i,i,?,?
CC(=O)N(CC(=O)Nc1sc(C)c(C)c1C(N)=O)Cc1ccccc1,i,i,i,i,?,?
O=C(CN1CCN(c2ccccn2)CC1)N(c1ccccc1)c1ccc2ccccc2c1,i,i,i,i,16.4µM,18.4µM
CCOC(=O)N1CCN(C(=O)CN(Cc2ccc(Cl)cc2)S(=O)(=O)c2ccc(C)cc2)CC1,i,i,i,i,16µM,?
Cc1nc(OCc2ccccc2)c2ccccc2n1,?,i,i,i,?,?
Cc1cc(/C=N/NC(=O)c2cccc([N+](=O)[O-])c2)c(C)n1-c1ccccc1,i,-80,i,i,?,?
Cn1cc(CC(=O)NCc2ccc(F)cc2)c2ccccc21,i,i,i,?,i,i
COC(=O)c1ccc2nc(-c3cccc(Cl)c3)c(Cc3cccc(F)c3)n2c1,nt,i,nt,nt,16µM,9.2µM
Cc1nn(C)c(Sc2ccccn2)c1[N+](=O)[O-],i,nt,?,i,i,i
CCCn1c(SCC(=O)c2c(C)[nH]c(C)c2C(=O)OCC)nc2ccccc21,i,i,i,i,16.4µM,?
